Only some compounds are listed: those with a hit (about 2.4% of all), similar ones and a draw of the others.
D2 ag-1: agonists of human D2 dopamine receptor | P14416 | HEK293 T-REx D2 cells, calcium flux agonist mode | activation, % at 2 µM | hit rate 0.53% among 340,000 | AID 485358;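 active = activation over 3 SD above normal in the single-dose calcium agonist read, cut at about 30% in these data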; also: 0% is about no effect
Target sequence (P14416 whole entry, looked up): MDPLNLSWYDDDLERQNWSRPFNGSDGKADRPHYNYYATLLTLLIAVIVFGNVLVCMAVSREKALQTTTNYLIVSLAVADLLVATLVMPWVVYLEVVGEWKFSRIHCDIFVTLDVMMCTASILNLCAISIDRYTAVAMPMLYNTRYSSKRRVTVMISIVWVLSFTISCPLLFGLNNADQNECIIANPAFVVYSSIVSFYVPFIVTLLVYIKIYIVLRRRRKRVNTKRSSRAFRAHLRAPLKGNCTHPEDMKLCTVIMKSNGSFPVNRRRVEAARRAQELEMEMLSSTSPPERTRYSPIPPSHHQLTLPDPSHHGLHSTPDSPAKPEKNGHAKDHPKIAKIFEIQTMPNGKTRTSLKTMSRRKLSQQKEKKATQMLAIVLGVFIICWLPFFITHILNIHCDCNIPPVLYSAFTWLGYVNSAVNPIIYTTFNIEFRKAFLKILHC
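Tetracycline-induced HEK293 T-REx cells with force-coupled D2 receptor, plated overnight at 30 C, loaded with no-wash calcium dye. After a 10 s baseline, compound was pin-added and calcium flux read kinetically for 180 s; calcium rises flagged agonists.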
D2 antagonist: D2 dopamine receptor (human) antagonism; hit rate 2% among 340,000; inhibition, % at 10 µM; P14416; HEK293 TREx D2 cells, calcium flux, dopamine EC80; in the data active = inhibition above about 30%; inactive = below that, where a call was filed; also: 0% is about no effect
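Tetracycline-induced HEK293 TREx cells expressing D2 receptor forced-coupled to calcium signalling, loaded with no-wash calcium dye. Compounds added and calcium flux read 180 s, then dopamine added at EC80 and read a further 180 s.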
D2 PAM-1: human D2 receptor positive allosteric modulation | hit rate 0.23% among 360,000 | DiscoveRx D2 beta-arrestin cells, luminescence, 90 min; 100% = 57 uM dopamine signal | potentiation, % (no concentration beside the values) | AID 624464; in the data active = potentiation above about 50%; inconclusive = mostly about 30% to 49%
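PathHunter D2 cells, attached overnight at 37 deg C, received compound in DMSO plus dopamine at EC20 (50 nM final) for 90 min at 37 deg C. Beta-arrestin recruitment was read as luminescence after 1 h with detection reagent at ambient temperature.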
D2 PAM-2: positively modulates the human D2 dopamine receptor allosterically | P14416 | HEK293 T-REx D2, calcium flux, EC20 dopamine potentiation | potentiation, % at 10 µM | hit rate 0.34% among 340,000 | AID 485347;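 active = potentiation over 3 SD above the plate norm, cut at about 30% in these data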; also: 0% is about no effect
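Using a no-wash calcium dye in inducible, force-coupled HEK293 Trex cells expressing D2, we tracked fluorescence each second for 180 s after compound, then for 180 s after EC20 dopamine to detect augmented signalling.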
D2 ag-2: activates the human D2 dopamine receptor; AID 624465; DiscoveRx PathHunter D2 beta-arrestin, luminescence, 90 min; 100% = 57 uM dopamine signal; hit rate 0.084% among 360,000; P14416; activation, % (test concentration not listed); in the data active = activation above about 40%; inconclusive = between about 15% and that limit
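DiscoveRx PathHunter D2 beta-arrestin cells (2,100/well) attached overnight, then compound-stimulated 90 min at 37 C in HBSS/10 mM HEPES/0.1% Tween-20 buffer; beta-galactosidase complementation read by luminescence after 1 h at ambient temperature. Dopamine 57 uM final (EC100) as control.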
Active calls of the source: *; u = inconclusive; x = no result shown.

SMILES | D2 ag-1 | D2 antagonist | D2 PAM-1 | D2 PAM-2 | D2 ag-2
C/C(=N\NC(=O)c1ccncc1)c1cccc(NC(=O)c2ccc(C(C)(C)C)cc2)c1 | 0 | 25 | 15 | 11 | 7
O=C(NC1CCN(Cc2ccc(Cl)cc2)CC1)c1cn(-c2ccccc2)nc1-c1cccnc1 | -2 | 74* | -3 | -34 | -2
CCN1CCN(c2ccc(S(=O)(=O)N3CCOCC3)cc2NC(=O)CCOc2ccccc2)CC1 | 1 | 32* | -27 | -18 | -4
O=C(CC(c1ccccc1)c1cc(Br)ccc1O)NCCN1CCOCC1 (stereo not given) | -3 | 77* | -32 | 8 | -2
COc1cc(OC)c(NC(=O)c2c3c(nc4ccccc24)C(=O)N(C2CCCCC2)C3)cc1Cl | x | x | x | -6 | x
CCOC(=O)CNC(=O)c1cn(CC(C)C)c(=O)c2cc(OC)c(OC)cc12 | 0 | 31* | -10 | -3 | 0
C(/C=C/c1ccccc1)=N/N1CCN(c2ccccc2)CC1 | 1 | -25 | -8 | 9 | -1
Cc1cc(=O)oc2c3c(cc(OCC(=O)NCC(=O)N[C@H](C(=O)O)C(C)C)c12)OC(C)(C)CC3 | 0 | 30* | 3 | 14 | 1
Cc1nc(-c2cccc(S(=O)(=O)N3CCOCC3)c2)cs1 | 0 | 35* | -3 | 14 | -2
N/C(Cc1ccc([N+](=O)[O-])cc1)=N\OC(=O)c1ccc([N+](=O)[O-])cc1 | 0 | -1 | 61* | 12 | 42*
COc1ccc(NC(=O)c2cc3c(=O)n(Cc4cccnc4)ccc3nc2C)cc1Cl | -1 | x | x | 3 | x
O=C(CC1COc2ccccc2O1)NCCc1ccccc1 (stereo not given) | 1 | -2 | -2 | -1 | -1
CCC(C(=O)NCCc1ccc(OC)c(OC)c1)n1nc(C)n2c(cc3occc32)c1=O (stereo not given) | 0 | 33* | 1 | -5 | -2
CC(C(=O)Nc1ccccc1C(F)(F)F)n1nc(-c2ccccc2)c2c(c1=O)CCCC2 (stereo not given) | x | x | x | -17 | x
Cc1cc(C)nc(-n2nc(C)c3c2NC(=O)CC3c2ccccc2OC(C)C)n1 (stereo not given) | -1 | x | x | x | x
COC(=O)c1sccc1S(=O)(=O)N1CCN(c2ccc(C)cc2C)CC1 | -2 | x | x | -5 | x
CCS(=O)(=O)N1CCC(C(=O)NCCCN2CCC(Cc3ccccc3)CC2)CC1 | 1 | 5 | -4 | -10 | 0
CC1(C(=O)NC(=S)NNC(=O)c2ccncc2)CCCCC1 | 10 | 34* | -28 | -3 | -14
O=C(Nc1ccccc1C(=O)NC1CCCCC1)c1ccccc1 | -1 | -8 | -1 | 11 | -1
Cc1c(C(=O)NCCC2=CCCCC2)oc2ccc(S(=O)(=O)N3CCOCC3)cc12 | 0 | 5 | 19 | -3 | -1
CCN1CCN(c2ccc([N+](=O)[O-])c(Sc3nc4ccccc4[nH]3)c2)CC1 | -2 | 87* | -21 | -25 | -6
CCCNC(=O)C1=C(C)C(=O)OC12CCC(C)CC2 (stereo not given) | 0 | -5 | -1 | 15 | -1
O=C(NC1CCN(Cc2cccc([N+](=O)[O-])c2)CC1)c1ccccc1 | -2 | 74* | -15 | -26 | 4
COc1ccc(C(=O)Nc2nnc(S(=O)(=O)N(CC(C)C)c3ccc(C)cc3)s2)cc1OC | -1 | x | x | -3 | x
CCCCCCCCOc1ccc(C2CC(=O)NC2=O)cc1 (stereo not given) | 1 | -1 | -9 | 1 | -4
SMILES | D2 ag-1 | D2 antagonist | D2 PAM-1 | D2 PAM-2 | D2 ag-2
Cc1ccc(C2CC(C(F)(F)F)n3ncc(C(=O)NCc4ccco4)c3N2)cc1 (stereo not given) | 0 | 37* | -9 | 4 | -3
COc1ccccc1NC(=O)c1cccc(S(=O)(=O)N2CCN(Cc3ccccc3)CC2)c1 | 0 | 10 | -67 | 1 | -2
CCCCN(CCCNC(=O)CN1N=C(c2ccc(C)cc2)CCC1=O)c1ccccc1 | 1 | x | x | -2 | x
O=C1CN2C(=N1)N(Cc1ccccc1)c1ccccc12 | 1 | 71* | 6 | -13 | 0
CN(C)/C=C1\C=C2C(=O)c3ccccc3N2C1=O | 96* | 18 | 4 | -7 | 5
COc1ccc(C(CNC(=O)c2ccc3c(c2)OCCO3)N(C)C)cc1 (stereo not given) | 2 | 45* | -15 | x | -1

Screens deposited in PubChem by National Center for Advancing Translational Sciences (NCATS).
